# From PubChem
# An excerpt weighted towards active compounds, which were near 2.4% of everything screened.
# D2 ag-1 – agonists of human D2 dopamine receptor (beta-arrestin); DiscoveRx PathHunter D2 beta-arrestin, luminescence, 90 min; 100% = 57 uM dopamine signal; activation, % (concentration not given with the values); 0.084% of 360,000 active; in the data active means activation above about 40%; inconclusive means between about 15% and that limit
# Target sequence (P14416 whole entry, looked up): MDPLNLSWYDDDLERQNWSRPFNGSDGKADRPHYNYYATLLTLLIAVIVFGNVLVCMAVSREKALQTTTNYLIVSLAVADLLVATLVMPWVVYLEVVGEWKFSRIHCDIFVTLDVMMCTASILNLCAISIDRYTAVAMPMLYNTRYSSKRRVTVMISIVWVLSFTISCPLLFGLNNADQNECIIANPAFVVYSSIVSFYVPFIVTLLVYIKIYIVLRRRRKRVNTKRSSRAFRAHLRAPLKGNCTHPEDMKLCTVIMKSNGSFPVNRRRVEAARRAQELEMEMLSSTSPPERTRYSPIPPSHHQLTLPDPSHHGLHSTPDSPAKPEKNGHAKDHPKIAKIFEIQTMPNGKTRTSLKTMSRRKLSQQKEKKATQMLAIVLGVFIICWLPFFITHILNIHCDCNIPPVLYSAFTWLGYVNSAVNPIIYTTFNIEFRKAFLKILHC
#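 DiscoveRx PathHunter D2 beta-arrestin cells (2,100/well) attached overnight, then compound-stimulated 90 min at 37 C in HBSS/10 mM HEPES/0.1% Tween-20 buffer; beta-galactosidase complementation read by luminescence after 1 h at ambient temperature. Dopamine 57 uM final (EC100) as control.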
# D2 PAM-1 – positive allosteric modulators of human D2 dopamine receptor | P14416 | DiscoveRx D2 beta-arrestin cells, luminescence, 90 min; 100% = 57 uM dopamine signal | potentiation, % (concentration not given with the values) | 0.23% of 360,000 active; in the data active means potentiation above about 50%; inconclusive means mostly about 30% to 49%
#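 PathHunter beta-arrestin assay in DiscoveRx D2 cells. Compounds were added with an EC20 of dopamine (50 nM final) for 90 min at 37 deg C. Luminescence was read 1 h after detection reagent, with 57 uM dopamine as the EC100 control.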
# D2 ag-2 – agonists of human D2 dopamine receptor. activation, % at 2 µM. HEK293 T-REx D2 cells, calcium flux agonist mode. 0.53% of 340,000 active;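 active means activation over 3 SD above normal in the single-dose calcium agonist read, cut at about 30% in these data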; further: 0% is about no effect
#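 HEK293 Trex D2 cells, tetracycline-induced, o/n 30 C 5% CO2; no-wash Ca dye, RT 30–90 min; 10-cycle baseline, 23 nl cpd added, kinetic Ca read 180 s; agonist hits = positive Ca response.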
# D2 PAM-2 – positive allosteric modulators of human D2 dopamine receptor | potentiation, % at 10 µM | 0.34% of 340,000 active | AID 485347 | HEK293 T-REx D2, calcium flux, EC20 dopamine potentiation;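 active means potentiation over 3 SD above the plate norm, cut at about 30% in these data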; further: 0% is about no effect
#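 Tetracycline-induced HEK293 T-REx cells force-coupled to calcium signalling expressed D2; compounds were pin-added after a 10 s baseline, read kinetically 180 s, then an EC20 dopamine challenge followed with a further 180 s calcium read.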
# D2 antag – D2 dopamine receptor (human) antagonism. HEK293 TREx D2 cells, calcium flux, dopamine EC80. P14416. AID 485344. inhibition, % at 10 µM. 2% of 340,000 active; in the data active means inhibition above about 30%; inactive means below that, where a call was filed; further: 0% is about no effect
#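 Read-out: kinetic calcium fluorescence (1 cycle/s) in inducible HEK293 T-REx D2 cells after an EC80 dopamine addition that followed 180 s compound preincubation. Loss of the dopamine response indicates antagonism.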
# Starred values were filed as active, the others as inactive; ? = inconclusive; . = not tested or not shown; ! = not confirmed by another sample.
SMILES,D2 ag-1,D2 PAM-1,D2 ag-2,D2 PAM-2,D2 antag
O=C(COc1ccccc1F)NC1CCN(Cc2ccccc2)CC1,-3.3,-24.6,0.0,-15.2,48.4*
CN1CCN(c2ccc(-c3nc(-c4ccccc4)no3)cc2[N+](=O)[O-])CC1,.,.,0.3,-0.3,.
CCOc1ccc(CN2CCC(Cc3ccccc3)CC2)cc1,1.3,-90.0,-1.1,-19.4,30.4*
COc1ccc(OC)c(-c2csc(NC(=O)Cn3[nH]c(=O)c4ccccc4c3=O)n2)c1,-5.5,-23.0,4.3,0.2,31.9*
O=C(NC(=O)N1CCCCCC1)c1ccc(Cl)cc1,-0.5,-5.3,0.2,2.9,31.7*
Cc1onc(-c2c(Cl)cccc2Cl)c1CO/N=C(\C#N)c1c(Cl)cccc1Cl,-3.6,-3.6,1.0,-2.9,30.1*
CCCOc1ccc(C2c3c(oc4ccccc4c3=O)C(=O)N2CCCN2CCOCC2)cc1 (centres undefined),-1.9,2.7,1.4,-3.3,36.0*
Brc1ccccc1-c1nnc(COc2ncnc3ccccc23)o1,-1.7,-4.5,1.2,-12.5,-7.3
CCOc1ccccc1NC(=O)Cn1cnc2c1c(=O)n(C)c(=O)n2C,.,.,0.4,-5.1,.
CN(C)CCCNc1oc(-c2ccccc2Cl)nc1S(=O)(=O)c1ccccc1,-2.1,-2.0,0.9,-30.8,86.0*
CCN1CCCC1CNC(=O)c1ccc(N2CCOCC2)c(NS(=O)(=O)c2ccc(OC)cc2)c1 (centres undefined),-0.8,-17.3,-0.1,-13.4,32.8*
CS(=O)(=O)N1CCN(c2cnn(-c3ccccc3)c(=O)c2Cl)CC1,1.3,-2.1,-0.3,14.0,8.4
COCC(C)n1c(C)cc(C(=O)COC(=O)/C=C/c2cccc(F)c2)c1C (centres undefined),2.4,-2.7,0.1,53.1*,3.7
NC(=O)c1c(NC(=O)c2ccccc2)sc2c1CCN(Cc1ccccc1)C2,-1.0,-7.4,44.0*,-6.9,6.5
CCOC(=O)c1[nH]c(C)c(CCC(=O)Nc2ccc(Br)c(C)c2)c1C,.,.,0.6,-10.4,.
COc1ccc(CCNC(=O)c2ccc3c(c2)N(Cc2ccc(F)cc2)C(=O)c2ccccc2S3(=O)=O)cc1OC,.,.,1.8,5.3,.
CCOC(=O)C1CCCN(c2nc3c(S(=O)(=O)c4ccc(C)c(C)c4)nnn3c3ccc(Cl)cc23)C1 (centres undefined),.,.,-0.3,-2.8,.
COc1ccc(S(=O)(=O)N2CCC(N3CCN(Cc4ccccc4)C(=O)C3=O)CC2)cc1,.,.,-0.4,1.2,.
O=C(CN(CCCN1CCOCC1)C(=O)Cn1nnc(-c2ccc(F)cc2)n1)NC1CCCCC1,-3.8,-13.9,0.8,-9.7,1.5
N#CCSc1ncccc1-c1nc2ccccc2[nH]1,-1.4,-4.0,0.8,36.7*,14.0
COc1ccc(C(=O)N2CC(=O)Nc3ccc(F)cc3C2c2ccc(F)cc2)c(OC)c1 (centres undefined),.,.,2.4,3.1,.
C/C=C(/C)C(=O)Nc1cccc(C2=NOC3(C2)C[C@@H](C(N)=O)N(C(=O)CC)C3)c1 (some centres undefined),0.3,-1.6,-0.2,-20.5,43.4*
CCCn1c(Nc2nc3ccccc3n2C)nc2ccccc21,0.7,-12.9,0.3,-4.7,-1.0
Cc1ccccc1CNC(=O)C(=O)NCC(c1cccs1)S(=O)(=O)c1ccc(Cl)cc1 (centres undefined),.,.,1.0,3.1,.
CS(=O)(=O)c1ncc(Cl)c(C(=O)N2CCN(c3cccc(Cl)c3)CC2)n1,.,.,-0.9,14.6,.
SMILES,D2 ag-1,D2 PAM-1,D2 ag-2,D2 PAM-2,D2 antag
Nc1ccc(C#Cc2ccc3c(=O)c4ccccc4oc3c2)cc1,-2.4,-8.6,2.5,-6.2,41.3*
CCNC(=S)NC1CC2CCC(C1)N2Cc1ccccc1 (centres undefined),2.1,-27.3,0.8,-21.1,57.0*
Cc1ccc(C)c(NC(=O)COC(=O)CC2CC3CCC2C3)c1 (centres undefined),-1.0,-6.2,.,.,.
Cc1cc(C)cc(NC(=O)COC(=O)c2ccc(CN3CCCC3=O)cc2)c1,0.0,-2.8,-0.1,-0.1,2.7
CC(=O)c1cccc(NC(=O)CN2C(=O)c3cccnc3Sc3ccccc32)c1,.,.,1.0,-9.6,.
COc1ccccc1OCCNC(=O)c1ccco1,-4.8,-2.5,0.5,-6.0,1.3
Cc1cccc(C(C)C)c1NC(=O)c1ccc2c(c1)CCCN2S(C)(=O)=O,.,.,-0.9,-7.6,.
COC(=O)c1ccc(CN2CCCCC2)cc1,-3.9,-29.7,-0.3,-25.3,35.2*
c1ccc(CN(CC2=NCCN2)c2ccccc2)cc1,-6.2,-17.2,1.8,1.3,40.8*!
CC(C)c1nnc(NC(=O)CCC(=O)Nc2ccc(Cl)cc2)s1,-2.1,-36.6,-0.2,-27.4,40.6*
Cc1oc(-c2cccs2)nc1CN1CCC(CO)(CCOc2ccccc2)CC1,-3.8,-29.4,-0.7,-8.0,54.1*
O=C(Cn1nc(Cc2cccnc2)c2ccccc2c1=O)Nc1cccc(C(F)(F)F)c1,.,.,-0.6,-0.7,.
Cc1cccc(S(=O)(=O)Nc2ccc(-c3cn4ccccc4n3)cc2)c1,-0.4,23.4,0.4,9.6,0.6
OC(COc1cc(Cl)c(Cl)cc1Cl)CN1CCN(c2ncccn2)CC1 (centres undefined),11.1,-31.4,26.1,-22.2,36.9*
C=C1CCN([C@@H](CC(C)C)C(=O)N2CCOCC2)S(=O)(=O)c2ccccc21,-0.9,-10.0,.,.,.
Cc1cn2c(=O)cc(COC(=O)c3ccc(NC(=O)c4ccc(C(C)(C)C)cc4)cc3)nc2s1,.,.,2.2,1.2,.
Cc1oc2cc(O)ccc2c(=O)c1Oc1ccccc1Br,-3.4,2.0,-1.5,-6.0,36.6*
S=C(Nc1ccc(Oc2ccccc2)cc1)N(CCCN1CCOCC1)Cc1ccccn1,-2.8,-4.6,2.6,-27.5,-20.4
CC1CCN(CCCCOc2ccc(C(C)(C)C)cc2)CC1,1.8,-12.6,0.7,-19.7,32.6*
O=c1nc(Nc2cccc(Cl)c2)oc2cc(Cl)oc(=O)c12,-6.5,2.6,-2.1,3.1,31.6*
CCc1nc(C)cn1S(=O)(=O)c1cc(Br)c(C)cc1OC,-1.3,-12.0,-1.5,18.3,-7.0
Cc1ccc(NC(=O)N2CCN(C/C=C/c3ccccc3)CC2)cc1,-2.4,-3.1,0.5,-0.1,-8.8
CCc1ccc(OC(C)C(=O)N2CCC(c3nc4ccccc4s3)CC2)cc1 (centres undefined),.,.,0.9,-4.6,.
CCCCNC(=O)CN1C(=O)c2c(c3ccccc3n2C)C1c1ccc(OC)cc1 (centres undefined),.,.,-2.1,.,.
COc1ccc(CNC(=O)Nc2cn(CC(C)C)c(=O)c3ccccc23)cc1,.,.,-1.2,2.3,.
COc1ccc(Oc2c(C)oc3cc(OC(=O)N4CCOCC4)ccc3c2=O)cc1,0.3,-5.6,0.3,41.6*,4.4
O=C(OCc1ccccc1)C1=[N+]([O-])OC(C(=O)OCc2ccccc2)C1c1c[nH]c2ccccc12 (centres undefined),5.8,62.8*,-0.7,1.7,-11.4
Cc1cccc(-c2noc(-c3cccnc3NCc3ccco3)n2)c1,.,.,0.5,2.2,.
Cc1cccc(OCC(=O)Nc2nonc2-c2ccc(Br)cc2)c1C,.,.,1.1,-1.4,.
COc1ccc(-n2cc(C(=O)NCCc3ccc(C)cc3)c3ccccc3c2=O)cc1,.,.,0.2,-5.9,.
